From PubChem BioAssay
TROY signal inh = inhibitors of TROY-driven NF-kB signaling, primary screen, Q293 LMP1-TROYcd cells, NF-kB luciferase, uHTS; Q293 LMP1-TROYcd NF-kB luciferase reporter, 4 h; inhibition, % at 10 µM; 360,000 tested, 0.98% active;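 active = compounds whose plate-normalised and pattern-corrected inhibition of the luciferase reporter signal at the single screening dose is 50% or more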
LGR2 inh = inhibitors of bursicon-induced LGR2 CRE-luciferase signal, primary screen, cell-based, HEK293, CRE-luciferase reporter, bursicon stimulation | bursicon-stimulated, 4 h | inhibition, % at 9.99 µM | 380,000 tested, 0.35% active | AID 720647, 2013;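 active = drop in luminescence signal, shown as inhibition above about 50% in the replicate tests, limit read from the data, passing the limit was not always enough; inconclusive = probably only some replicates passing the limit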;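 also: agonist challenge used bursicon conditioned medium at about half maximal strength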
EWS-Fli inh = EWS/Fli-driven NR0B1 reporter inhibitors, primary screen, A673 cells, NR0B1 luciferase, luminescence, MLPCN library; 350,000 tested, 0.67% active; viability-normalised; inhibition, % at 12.6 µM;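 active = mean inhibition of at least 50% after viability correction, with every replicate also passing that limit; inconclusive = mean reaches 50% but only one of two replicates passes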;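 also: firefly luciferase signal divided by Alamar Blue viability fluorescence both relative to DMSO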
TWEAK Fn14 block = inhibitors of TWEAK-Fn14 signaling, primary screen, luciferase reporter cells, uHTS; TWEAK-stimulated Fn14 reporter cells, luciferase luminescence, 8 h; inhibition, % at 10 µM; 360,000 tested, 2% active; in the data active = inhibition above about 50%
PAX8 inh HTS = inhibitors of PAX8-driven TPO luciferase reporter, primary screen, RMG-I cells, single concentration; SteadyGlo, 24 h; inhibition, % at 12.6 µM; 360,000 tested, 1.2% active; AID 652154, 2013;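 active = mean replicate inhibition at least 60% with every replicate also reaching 60%; inconclusive = only one of the two criteria is met; inactive = mean below 60% and not all replicates reaching 60%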;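 also: luciferase light reporting Pax8 driven TPO promoter activity; plate controls were median of neutral control wells for no effect and mitoxantrone controls for full effect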
Active calls of the source: *; ? = inconclusive; . = not tested or not shown. This is a sample that favours compounds with a hit; in the whole collection about 2.8% have one here.

SMILES | TROY signal inh | LGR2 inh | EWS-Fli inh | TWEAK Fn14 block | PAX8 inh HTS
N#C/C(=C\C=C\c1ccccc1[N+](=O)[O-])C(=O)NCc1ccccc1 | 26 | 21 | 42 | 88* | 65*
CCCSc1nnc(CSc2nc3ccccc3s2)n1-c1ccccc1 | 53* | . | . | 18 | .
C[C@H](CO)N1C[C@H](C)[C@@H](CN(C)C(=O)Nc2ccc(F)cc2)Oc2ccc(NC(=O)Cc3ccccc3)cc2C1=O | . | 14 | -1 | . | 4
CCN1C(=O)CC(C(C)C)N(C2CCCC2)c2nc(Nc3ccc(C(=O)NC4CCN(C)CC4)cc3OC)ncc21 (stereo not given) | -29 | . | . | -14 | .
COc1ccc2c(=O)c(-c3ccc4c(c3)OCO4)coc2c1 | 20 | 69* | 32 | 70* | -6
Clc1ccc(-n2ncc3c(N4CCCCCC4)ncnc32)cc1 | 92* | 96* | 80* | 105* | -7
